Bioassay records as filed in PubChem.
Gal4-VP16 FLuc – inhibits Gal4-VP16 luciferase reporter, ROR gamma counter-screen | actives 3.5% (n = 310,000) | Drosophila S2 Gal4-VP16 UAS-luciferase, luminescence, 20 h | Potency, µM (series often up to 53.6 µM), actives largely listed as inhibitors;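 further: Gal4-VP16 expression switched on by copper sulfate through the metallothionein promoter; nearly all actives have a fitted effect of over 50% in size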
RORgamma inh – blocks mouse ROR gamma transcriptional activity. P51450. Drosophila S2 Gal4-RORgamma UAS-luciferase reporter, 20 h. Potency, µM (doses to about 53.6 µM), hits mostly inhibitors. actives 5.4% (n = 310,000). AID 2551; further: nearly all actives have a fitted effect of over 60% in size
Target sequence (P51450 whole entry, looked up, the tested form may be a part): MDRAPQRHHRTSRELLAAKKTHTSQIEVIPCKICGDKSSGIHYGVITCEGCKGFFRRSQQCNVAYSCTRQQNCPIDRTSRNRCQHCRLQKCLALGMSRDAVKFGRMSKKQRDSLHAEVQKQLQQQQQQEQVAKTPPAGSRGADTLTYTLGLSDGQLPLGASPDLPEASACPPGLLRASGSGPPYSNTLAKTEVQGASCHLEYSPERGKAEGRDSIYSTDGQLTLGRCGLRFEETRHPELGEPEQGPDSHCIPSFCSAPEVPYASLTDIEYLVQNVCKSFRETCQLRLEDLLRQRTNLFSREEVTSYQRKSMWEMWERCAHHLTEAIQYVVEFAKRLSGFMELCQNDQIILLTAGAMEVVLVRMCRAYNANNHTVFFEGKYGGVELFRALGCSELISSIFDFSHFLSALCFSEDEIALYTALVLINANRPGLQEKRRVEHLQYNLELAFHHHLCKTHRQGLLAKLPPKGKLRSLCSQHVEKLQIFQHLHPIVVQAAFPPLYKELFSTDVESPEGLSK
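Luminescence from a UAS-regulated Photinus luciferase reporter in stably transfected Drosophila Schneider cells is measured; decreased signal marks ROR gamma inhibition. Fusion expression is induced by 700 uM copper sulfate for 20 hr.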
ATXN2 expr inh – reduces ATXN2 reporter expression in HEK-293 cells; HEK-293 ATXN2-luciferase reporter, luminescence, 24 h; Potency, µM (top dose mostly 57 µM), most hits filed as inhibitors; actives 0.72% (n = 360,000); AID 1745845; further: nearly all actives have a fitted effect of over 55% in size
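ATXN2-luciferase reporter cells (luciferase flanked by upstream and downstream ATXN2 gene portions) were treated 24 h at 37 °C with compounds at up to 57 uM. SteadyGlo luminescence gave expression; GF-AFC fluorescence gave viability.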
S2 tox – reduces viability in counter-screen for ATXN expression inhibitors | S2 cells (HEK-293 line with an ATXN2-luciferase reporter) viability, CellTiter-Fluor protease fluorescence, 24 h | Potency, µM (series often up to 56.7 µM), hits mostly cytotoxic | actives 0.49% (n = 400,000) | AID 651635; further: nearly all actives have a fitted effect of over 40% in size
HepG2 viability – counter-screen for TGF-b inhibitors: cytotoxicity in HepG2 cells; HepG2 CAGA-GFP viability, ATP luminescence, 18 h; Potency, µM (doses to about 46.1 µM), actives largely listed as cytotoxic; actives 0.76% (n = 410,000); AID 588856
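CellTiter-Glo luminescence gave cytotoxicity after 18 hours at 37 degrees C. The cells were HepG2 CAGA-GFP in 1% FBS DMEM, stimulated with 500 pg/mL TGF-beta after compound addition. %Activity was normalised to no-cell wells (complete cell-killing) and DMSO (no toxicity), and curves were fitted and classified.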
TGFb SMAD3 inh – TGF-b pathway inhibition | actives 1.2% (n = 410,000) | HepG2 CAGA-GFP TGF-b/SMAD3 reporter, GFP fluorescence, 18 h; TGF-beta stimulated, 500 pg/mL final | Potency, µM (series often up to 46.1 µM), hits mostly inhibitors | AID 588855; further: nearly all actives have a fitted effect of over 65% in size
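TGF-beta reporter screen: HEPG2 CAGA-GFP, 1% FBS, 500 pg/mL TGF-beta final, 18 h; per-cell GFP summed per well; curves fitted and categorized by class.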
A number is an active result; n = inactive; u = inconclusive; x = no result shown; [ ] = another dose, or the depositor's remark. Hits are enriched below; roughly 6.1% of the tested compounds scored in any of these assays. The call rests on the fitted dose curve; in most records, active means well fitted curve in the direction sought with a large enough effect; inconclusive means small, poorly fitted or top-dose-only effect, or another doubt; inactive means no such curve, though single readings can be large; an effect the other way counts as inactive or inconclusive.

SMILES	Gal4-VP16 FLuc	RORgamma inh	ATXN2 expr inh	S2 tox	HepG2 viability	TGFb SMAD3 inh
Cc1ccc2c(c1)C1C=CCC1C(C(=O)O)N2 (stereo not given)	n	n	x	x	x	x
C(=N\Nc1nc2ccccc2s1)/c1ccccn1	n	0.1µM	u	u	6.3µM	3.5µM
CCC12CN3CC(C)(CN(C1)C3c1c[nH]c3ccc(OC)cc13)C2=O (stereo not given)	x	x	n	n	n	n
Cc1ccc2[nH]c(C(=O)O)c(-c3ccccc3)c2c1	n	n	n	n	n	n
O=C(COc1ccccc1[N+](=O)[O-])N/N=C/c1cccs1	n	n	n	n	n	n
CCc1ccc(-n2c(SCc3ccccc3C)nc3[nH]ncc3c2=O)cc1	x	x	x	x	22µM	x
C[C@@H]1O[C@H](O[C@@H]2[C@H](C)O[C@H](O[C@@H]3[C@H](C)O[C@H](O[C@H]4CC[C@]5(C)[C@@H](CC[C@@H]6[C@H]5C[C@@H](O)[C@]5(C)[C@@H](C7=CC(=O)OC7)CC[C@]65O)C4)C[C@@H]3O)C[C@@H]2O)C[C@H](O)[C@@H]1O	n	4µM	x	x	x	x
Nc1nc(Nc2ccccc2)nc(NCc2ccccc2)c1[N+](=O)[O-]	n	n	n	u	n	n
O=C(Nc1cc(C(=O)N2CCN(CCO)CC2)c2c(c1)ncn2C1CCCC1)c1ccccc1	x	x	x	n	x	x
CC(=O)n1cc(/C=N/NC(=O)c2ccccc2Cl)c2ccccc21	n	n	n	n	n	n
CC(C)(C)c1ccc(-c2n[nH]c(=S)n2Cc2ccccc2)cc1	7.1µM	2.2µM	n	u	13µM	u
CC(CNC(=O)c1cnn(-c2ccc(F)cc2)c1-n1cccc1)c1ccccc1 (stereo not given)	x	x	n	n	n	10µM
COc1ccc(N2CCN(S(=O)(=O)CCNC(=O)Cc3ccc(OC)c(OC)c3)CC2)cc1	x	x	x	x	n	n
CCCc1cnc2c(c1SCC(=O)Nc1ccc([N+](=O)[O-])cc1)c(=O)n(C)c(=O)n2C	x	x	n	n	n	n
Cc1cc(-c2n[nH]c(=S)n2-c2ccccc2C)cs1	6.3µM	2.8µM	n	n	n	n
COc1cc2c(cc1NC(=O)COC(=O)CNS(=O)(=O)c1ccc(C)cc1)oc1ccccc12	4µM	11µM	n	n	n	n
COc1ccc(C(=O)Oc2ccc(/C=N/O)cc2)cc1	11.2µM	11.2µM	x	x	n	n
COc1ccc(S(=O)(=O)N(CC(=O)Nc2cccc(C)c2)c2ccc(C)cc2)cc1OC	x	x	n	n	n	n
COc1ccc(Cl)cc1-c1n[nH]c(=S)n1Cc1ccccc1	5µM	5µM	n	n	n	n
Cc1csc(SCC(=O)NCC2Cc3cc(-c4cncnc4)ccc3O2)n1 (stereo not given)	x	x	x	n	x	x
COc1ccc(OC)c(S(=O)(=O)N/N=C\c2ccc3c(c2)OCO3)c1	n	n	n	n	n	n
CC1=C2C(=CO[C@H](C)[C@H]2C)C(=O)C(C(=O)O)=C1O	n	n	x	x	x	x
COc1ccccc1-c1cc(C(F)(F)F)nc(N2CCCCC2)n1	n	n	n	n	n	n
COc1ccc(CN(C(=O)Cc2c[nH]c3ccccc23)C(C(=O)NC2CCCCC2)c2ccc(C)o2)cc1 (stereo not given)	n[0.365 µM]	n	x	x	n	u
Cc1cc[n+](C(C)C(=O)c2ccc(-c3ccccc3)cc2)cc1 (stereo not given)	10µM	u	u	n	n	u
SMILES	Gal4-VP16 FLuc	RORgamma inh	ATXN2 expr inh	S2 tox	HepG2 viability	TGFb SMAD3 inh
Cc1ccc2c(c1)N(C(=O)N1CCC(C(=O)NCc3ccccc3F)CC1)CC(C)O2 (stereo not given)	x	x	x	x	n	13µM
CC(C)CC1C(=O)N(Cc2cn(CCC3OCCCO3)nn2)CCS(=O)(=O)N1Cc1ccc(-c2ccc(Cl)c(Cl)c2)cc1 (stereo not given)	x	x	u	32µM	n	u
CCOC(=O)c1ccc(N2C(=O)c3[nH]nc(-c4ccc(C)cc4)c3C2c2cccs2)cc1 (stereo not given)	x	x	u	u	n	u
COc1ccc(CNC(=O)CN2N=C(c3ccc(Cl)cc3)CCC2=O)cc1	x	x	x	x	n	n
COc1cccc(NC(=O)CSc2nnc(-c3cccc(OC)c3)o2)c1	x	x	n	n	n	n
Cc1noc(C)c1-c1ccc2ncnc(NCc3ccccc3F)c2c1	11µM	n	x	x	x	x
N#Cc1c([N+](=O)[O-])cc([N+](=O)[O-])cc1S(=O)(=O)Cc1ccccc1	x	x	u	31.6µM	10µM	3.98µM
